Test results reported in PubChem BioAssay.
The source made the active and inactive calls.

Tests used:
[1] = test system: Plasmodium falciparum Sir2 (PF13_0152, Sir2A); test: pfSir2 binders on small-molecule microarrays, primary screen, biochemical, small-molecule microarray, 635 nm fluorescence (AID 1098); conditions: small-molecule microarray binding, fluorescence 635 nm; higher = more signal;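 also: score merges spot fluorescence intensity with its signal-to-noise ratio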
[2] = small-molecule microarray binders of probe aDKK1, primary screen, biochemical, biotinylated probe, 635/667 nm fluorescence (AID 1099); conditions: higher = more signal;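 also: score merges 667nm spot fluorescence with signal to noise across triplicate slides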
[3] = small-molecule microarray binders of probe aCHRDL2, primary screen, biochemical, biotinylated probe, 635/667 nm fluorescence (AID 1100); conditions: higher = more signal
[4] = splicing luciferase reporter signal modulators, primary screen, spliceosome inhibition project, cell-based, HEK293, splice +/- reporter (AID 1101); conditions: luminescence, 24 h, higher = more signal, called active from +8 up or from −8 down;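 also: HEK293 cells carrying a splicing-competent luciferase reporter gene; test concentration not given here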
[5] = molecular target: Fibroblast growth factor 10 (Homo sapiens) (UniProt O15520); test: FGF10 binders on small-molecule microarrays, primary screen, biochemical, small-molecule microarray, 635 nm fluorescence (AID 1102); conditions: FGF10 binding, fluorescence 635 nm, higher = more signal
[6] = test system: glycogen synthase kinase-3 (GSK3A per assay name; protocol says GSK3B); test: GSK3 binders on small-molecule microarrays, primary screen, biochemical, small-molecule microarray, 635 nm fluorescence, GSK3A (AID 1103); conditions: small-molecule microarray binding, fluorescence 635 nm; higher = more signal; also: the record names both GSK3A and GSK3B
[7] = molecular target: Epidermal growth factor receptor (Homo sapiens) (UniProt P00533); test: EGFR binders on small-molecule microarrays, primary screen, biochemical, small-molecule microarray, 635 nm fluorescence (AID 1104); conditions: EGFR binding, higher = more signal;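 also: score merges 667 nm emission intensity with spot signal to noise over triplicate slides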
[8] = molecular target: Follistatin-related protein 3 (Homo sapiens) (UniProt O95633); test: FSTL3 binders on small-molecule microarrays, primary screen, biochemical, small-molecule microarray, 635 nm fluorescence (AID 1105); conditions: FSTL3 binding, higher = more signal;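 also: score merges emission near 667 nm and signal to noise per printed spot across three slides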
[9] = molecular target: Dickkopf-related protein 1 (Homo sapiens) (UniProt O94907); test: DKK1 binders on small-molecule microarrays, primary screen, biochemical, small-molecule microarray, 635 nm fluorescence scan (AID 1106); conditions: DKK1 binding, higher = more signal;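 also: score merges emission near 667 nm with signal to noise over three replicate slides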
[10] = test system: Inhibin beta A chain (activin A); test: INHBA (activin A) binders on microarrays, primary screen, biochemical, small-molecule microarray, 635 nm fluorescence scan (AID 1107); conditions: small-molecule microarray binding, higher = more signal;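 also: mouse activin A protein probed at 4.33 µg/mL on printed slides; score merges bound-protein fluorescence near 667 nm with spot signal-to-noise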
[11] = test system: Human papillomavirus type 1a protein E7 (residues 44-93); test: HPV1a E7 fragment binders on microarrays, primary screen, biochemical, small-molecule microarray, residues 44-93, 635 nm fluorescence (AID 1108); conditions: small-molecule microarray binding, fluorescence 635 nm; higher = more signal;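 also: E7 fragment applied at 1 µg/mL in TBST for 1 h at 4 C; score combines spot fluorescence with its signal to noise ratio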
[12] = modulators of HCV replicon luciferase signal, primary screen, HCV replication inhibitor project, Huh7 cells, luciferase reporter (AID 1109); conditions: 48 h, higher = more signal;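 also: huh7 hepatoma cells harbouring a luciferase neomycin HCV replicon reporter; luciferase luminescence as measure of HCV replicon replication; test concentration not given here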
[13] = molecular target: Left-right determination factor 2 (Homo sapiens) (UniProt O00292); test: LEFTY2 binders on small-molecule microarrays, primary screen, biochemical, small-molecule microarray, 635 nm fluorescence scan (AID 1110); conditions: LEFTY2 binding, higher = more signal
[14] = molecular target: Calmodulin-1 (Homo sapiens) (UniProt P0DP23); test: CALM1 binders on microarrays, EGTA buffer, profiling panel, biochemical, small-molecule microarray, Cy5-labelled CALM1 (AID 1111); conditions: Cy5-CALM1 binding fluorescence, higher = more signal;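 also: labelled calmodulin applied in Tris saline Tween buffer holding calcium plus EGTA and DTT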
[15] = molecular target: Calmodulin-1 (Homo sapiens) (UniProt P0DP23); test: calcium-bound CALM1 binders on microarrays, profiling panel, artefact control for SMM control-protein annotation, biochemical, small-molecule microarray, Cy5-labelled CALM1, plus calcium (AID 1112); conditions: Cy5-CALM1 binding fluorescence, higher = more signal;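 also: score merges spot fluorescence with signal to noise from triplicate slides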
[16] = small-molecule microarray binders of probe aWnt5a, primary screen, biochemical, biotinylated probe, 635/667 nm fluorescence (AID 1113); conditions: higher = more signal;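 also: score merges 667 nm fluorescence intensity with signal-to-noise per printed feature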
[17] = small-molecule microarray binders of probe aShh, primary screen, biochemical, biotinylated probe, 635/667 nm fluorescence (AID 1114); conditions: higher = more signal;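 also: probe is biotin-labelled aShh protein from a stem cell growth factor screen; measures binding of labelled protein to compounds printed on the slide; score merges feature fluorescence at 667 nm with signal-to-noise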
[18] = small-molecule microarray binders of probe aNog, primary screen, biochemical, biotinylated probe, 635/667 nm fluorescence (AID 1115); conditions: higher = more signal;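 also: probe is biotinylated aNog protein used at 0.15 µg/mL for 1 h at 4 C; z-score combines 667 nm fluorescence of each spot with its signal to noise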
[19] = molecular target: Torsin-1A-interacting protein 1 (Homo sapiens) (UniProt Q5JTV8); test: LAP1 binders from COS7 cell lysate, primary screen, small-molecule microarray, 635/667 nm fluorescence (AID 1116); conditions: COS7-hLAP1 lysate binding, 635 nm fluorescence, higher = more signal
[20] = molecular target: Alpha-bungarotoxin (Bungarus multicinctus) (UniProt P60615); test: alpha-bungarotoxin binders on microarray, profiling panel, artefact control for SMM control protein annotation, biochemical, small-molecule microarray, Alexa647 label, 635/667 nm fluorescence (AID 1117); conditions: alpha-BTX-A647 binding fluorescence, higher = more signal
Sequence of Alpha-bungarotoxin (Bungarus multicinctus) (P60615 whole entry, looked up): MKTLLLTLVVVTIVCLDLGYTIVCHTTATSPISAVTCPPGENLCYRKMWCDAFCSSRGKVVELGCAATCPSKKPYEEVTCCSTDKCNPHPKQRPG

Sequence of Dickkopf-related protein 1 (Homo sapiens) (O94907 whole entry, looked up): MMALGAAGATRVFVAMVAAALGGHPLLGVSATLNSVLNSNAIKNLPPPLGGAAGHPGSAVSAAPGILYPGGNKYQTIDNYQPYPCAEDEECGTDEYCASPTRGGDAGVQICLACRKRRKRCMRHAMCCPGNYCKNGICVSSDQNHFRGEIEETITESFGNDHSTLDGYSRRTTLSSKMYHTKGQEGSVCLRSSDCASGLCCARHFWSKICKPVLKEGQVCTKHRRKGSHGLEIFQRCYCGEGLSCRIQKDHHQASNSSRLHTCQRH
Sequence of Follistatin-related protein 3 (Homo sapiens) (O95633 whole entry, looked up): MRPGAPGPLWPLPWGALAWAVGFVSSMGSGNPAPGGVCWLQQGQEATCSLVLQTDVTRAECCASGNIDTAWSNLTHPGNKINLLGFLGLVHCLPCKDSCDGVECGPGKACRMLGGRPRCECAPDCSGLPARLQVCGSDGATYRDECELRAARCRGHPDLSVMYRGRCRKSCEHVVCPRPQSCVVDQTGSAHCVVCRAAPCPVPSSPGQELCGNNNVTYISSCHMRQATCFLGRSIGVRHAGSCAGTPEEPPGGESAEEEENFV
Sequence of Left-right determination factor 2 (Homo sapiens) (O00292 whole entry, looked up): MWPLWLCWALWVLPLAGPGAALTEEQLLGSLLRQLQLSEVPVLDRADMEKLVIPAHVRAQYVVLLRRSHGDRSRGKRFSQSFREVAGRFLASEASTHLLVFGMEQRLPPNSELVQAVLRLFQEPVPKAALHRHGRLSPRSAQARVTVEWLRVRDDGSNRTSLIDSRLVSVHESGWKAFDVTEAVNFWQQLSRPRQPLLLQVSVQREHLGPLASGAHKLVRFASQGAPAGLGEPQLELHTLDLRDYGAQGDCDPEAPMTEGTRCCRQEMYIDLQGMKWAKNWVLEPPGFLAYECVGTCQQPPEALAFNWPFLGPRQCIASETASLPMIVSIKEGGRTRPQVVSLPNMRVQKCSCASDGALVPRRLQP
Sequence of Fibroblast growth factor 10 (Homo sapiens) (O15520 whole entry, looked up): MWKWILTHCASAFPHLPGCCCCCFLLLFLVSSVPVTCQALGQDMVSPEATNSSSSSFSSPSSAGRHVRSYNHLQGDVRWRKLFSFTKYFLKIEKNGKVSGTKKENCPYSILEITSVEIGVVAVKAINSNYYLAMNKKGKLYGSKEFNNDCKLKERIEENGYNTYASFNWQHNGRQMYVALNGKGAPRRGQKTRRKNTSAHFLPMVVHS
Sequence of Epidermal growth factor receptor (Homo sapiens) (P00533 whole entry, looked up): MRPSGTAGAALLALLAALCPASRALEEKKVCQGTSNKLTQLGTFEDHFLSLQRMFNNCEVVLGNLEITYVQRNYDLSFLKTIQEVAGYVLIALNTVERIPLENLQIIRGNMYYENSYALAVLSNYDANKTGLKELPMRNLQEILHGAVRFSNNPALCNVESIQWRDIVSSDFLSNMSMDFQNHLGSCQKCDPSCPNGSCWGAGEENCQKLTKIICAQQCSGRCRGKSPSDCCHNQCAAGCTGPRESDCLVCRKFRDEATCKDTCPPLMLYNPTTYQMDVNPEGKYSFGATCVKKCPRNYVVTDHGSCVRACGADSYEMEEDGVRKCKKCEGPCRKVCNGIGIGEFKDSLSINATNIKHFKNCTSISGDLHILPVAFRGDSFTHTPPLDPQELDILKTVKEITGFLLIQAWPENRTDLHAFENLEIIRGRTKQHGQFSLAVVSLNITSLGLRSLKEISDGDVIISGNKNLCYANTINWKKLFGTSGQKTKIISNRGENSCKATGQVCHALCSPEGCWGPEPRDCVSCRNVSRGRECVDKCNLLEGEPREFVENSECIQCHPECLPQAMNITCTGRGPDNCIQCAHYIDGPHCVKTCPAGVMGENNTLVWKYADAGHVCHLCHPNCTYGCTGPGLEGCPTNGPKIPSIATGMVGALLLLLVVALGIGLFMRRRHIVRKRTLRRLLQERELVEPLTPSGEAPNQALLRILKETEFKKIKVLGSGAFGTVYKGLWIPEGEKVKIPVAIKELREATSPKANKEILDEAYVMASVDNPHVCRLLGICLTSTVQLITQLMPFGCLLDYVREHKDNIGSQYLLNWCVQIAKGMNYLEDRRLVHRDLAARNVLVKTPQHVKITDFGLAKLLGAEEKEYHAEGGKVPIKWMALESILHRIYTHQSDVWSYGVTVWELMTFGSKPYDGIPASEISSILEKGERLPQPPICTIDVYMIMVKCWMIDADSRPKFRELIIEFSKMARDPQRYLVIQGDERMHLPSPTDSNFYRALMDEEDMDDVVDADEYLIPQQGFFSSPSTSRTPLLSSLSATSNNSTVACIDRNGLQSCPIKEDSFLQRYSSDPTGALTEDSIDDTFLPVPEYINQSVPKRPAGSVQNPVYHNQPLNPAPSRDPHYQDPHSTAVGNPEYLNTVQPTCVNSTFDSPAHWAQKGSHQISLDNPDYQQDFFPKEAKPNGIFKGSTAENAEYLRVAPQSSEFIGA
Sequence of Torsin-1A-interacting protein 1 (Homo sapiens) (Q5JTV8 whole entry, looked up): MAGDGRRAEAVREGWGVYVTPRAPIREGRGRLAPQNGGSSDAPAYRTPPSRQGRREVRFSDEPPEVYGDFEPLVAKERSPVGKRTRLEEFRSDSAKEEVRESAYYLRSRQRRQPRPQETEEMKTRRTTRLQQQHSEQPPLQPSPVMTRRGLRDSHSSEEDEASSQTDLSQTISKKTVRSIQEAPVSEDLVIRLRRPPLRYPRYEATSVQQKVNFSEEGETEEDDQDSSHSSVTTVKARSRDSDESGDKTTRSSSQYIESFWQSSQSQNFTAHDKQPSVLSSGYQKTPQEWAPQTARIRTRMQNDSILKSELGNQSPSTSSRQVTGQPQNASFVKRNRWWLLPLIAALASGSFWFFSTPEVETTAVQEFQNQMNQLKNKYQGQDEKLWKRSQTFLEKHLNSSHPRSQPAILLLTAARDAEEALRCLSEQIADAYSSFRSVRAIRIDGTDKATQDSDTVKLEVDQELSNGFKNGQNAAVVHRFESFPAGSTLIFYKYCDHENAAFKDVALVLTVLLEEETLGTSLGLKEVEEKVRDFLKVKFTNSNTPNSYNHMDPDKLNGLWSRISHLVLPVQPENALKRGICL

| SMILES | composite z-score [1] | composite z-score [2] | composite z-score [3] | z-score [4] | composite z-score [5] | composite z-score [6] | composite z-score [7] | composite z-score [8] | composite z-score [9] | composite z-score [10] | composite z-score [11] | z-score [12] | composite z-score [13] | composite z-score [14] | composite z-score [15] | composite z-score [16] | composite z-score [17] | composite z-score [18] | composite z-score [19] | composite z-score [20] |
| --- | --- | --- | --- | --- | --- | --- | --- | --- | --- | --- | --- | --- | --- | --- | --- | --- | --- | --- | --- | --- |
| C=CCNC(=O)[C@H]1[C@@H]2C(=O)O[C@@H](c3ccccc3)[C@@H](c3ccccc3)N2[C@@H](c2ccccc2OCCO)[C@]12C(=O)N(C(=O)OCCOC)c1ccc(C#CCCO)cc12 | 0.745 | 1.73 | 0.981 | -0.485 (inactive) | 1.35 | 1.2 | 0.843 | 1.24 | 0.983 | 1.01 | 0.188 | -2.5 | 1.06 | 1.78 | 1.08 | 0.0722 | 0.715 | 1.23 | 0.985 | 0.581 |
| O=C(NCc1ccccc1)[C@@H]1c2ccccc2C(=O)N(Cc2ccccc2Cl)[C@H]1c1ccc(CO)cc1 | 0.447 | 1 | 1.01 | -1.05 (inactive) | 0.814 | 1.32 | 0.183 | 1.42 | 0.909 | 0.791 | 1.05 | -0.267 | 0.671 | -0.23 | 0.0368 | 0.0297 | 0.123 | 0.522 | 1.21 | 1.67 |
| C=CCN1C(=O)[C@@]2(O[C@@H](CCO)[C@H]([Si](C)(C)c3ccc(OC)cc3)[C@H]2C)c2cc(N3C(=O)c4cccc5cccc3c45)ccc21 | 1 | -0.0284 | 0.392 | -3.45 (inactive) | 0.102 | 0.307 | -0.232 | -0.189 | -0.4 | 0.18 | 0.515 | -5.15 | -0.144 | 0.965 | 0.734 | -0.176 | 0.123 | 0.272 | 0.201 | 1.21 |
| CCN(CC)c1ccc(N2CC=CC34O[C@@H]5C=CCOC(=O)[C@@H]5[C@H]3C(=O)N(C(CO)C(C)C)[C@@H]4C2=O)cc1 (stereo not given in full) | -0.0952 | -0.239 | -0.202 | -0.133 (inactive) | -0.608 | -0.142 | -1.01 | -0.586 | 0.0041 | 0.761 | -0.825 | -0.496 | -0.827 | -0.647 | -0.752 | -0.129 | -0.0626 | -0.481 | -0.257 | -0.274 |
| C#CCN1C(C(=O)OCC)OC[C@H]1c1ccccc1 (stereo not given in full) | 0.312 | 0.461 | -0.502 | -0.577 (inactive) | 0.388 | -0.0229 | 0.421 | 0.901 | 0.428 | -0.352 | 1.35 | -0.354 | 0.677 | -0.128 | -0.605 | -0.175 | -0.167 | -0.21 | 1.49 | 0.327 |
| COCCCN1C(=O)[C@@]2(Cc3ccccc31)c1ccccc1C(=O)N(Cc1ccccc1Cl)[C@H]2c1ccc(CO)cc1 | -0.482 | 0.337 | 0.775 | -0.471 (inactive) | -0.129 | -0.542 | -0.406 | -0.397 | -0.685 | 1.04 | -0.199 | -0.326 | -0.222 | -0.217 | -0.12 | 0.0044 | -0.0066 | 0.206 | 0.167 | -0.342 |
